Shown are actives, neighbours in structure and some others; about 1.1% of the full set was active somewhere.
GalR3 antag = human GalR3 antagonism; HEK293 GalR3-CNG cAMP membrane potential fluorescence; galR3 body fused to GalR1 C-terminus; actives 0.44% (n = 360,000); inhibition, % at 3 µM;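 active means inhibition above the screen-wide average plus 3 SD, cut at about 13% in these data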;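 further: forskolin and galanin both at EC90 stimulate the cells; cAMP rise reported by CNG channel membrane potential dye signal; 0% = forskolin plus galanin with DMSO and 100% = forskolin alone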
NCOA2 inhibitor = inhibits human steroid receptor coactivator 2; Q15596; HEK293 GAL4-SRC2 luciferase reporter, luminescence; inhibition, % at 9 µM; actives 0.17% (n = 370,000);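 active means inhibition above the mean inhibition of all tested compounds plus 3 SD, set per campaign, cut at about 52% in these data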;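 further: 0% = DMSO treated cells and 100% = cells given Gossypol at 36 µM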
Target sequence (Q15596 whole entry, looked up, the tested form may be a part): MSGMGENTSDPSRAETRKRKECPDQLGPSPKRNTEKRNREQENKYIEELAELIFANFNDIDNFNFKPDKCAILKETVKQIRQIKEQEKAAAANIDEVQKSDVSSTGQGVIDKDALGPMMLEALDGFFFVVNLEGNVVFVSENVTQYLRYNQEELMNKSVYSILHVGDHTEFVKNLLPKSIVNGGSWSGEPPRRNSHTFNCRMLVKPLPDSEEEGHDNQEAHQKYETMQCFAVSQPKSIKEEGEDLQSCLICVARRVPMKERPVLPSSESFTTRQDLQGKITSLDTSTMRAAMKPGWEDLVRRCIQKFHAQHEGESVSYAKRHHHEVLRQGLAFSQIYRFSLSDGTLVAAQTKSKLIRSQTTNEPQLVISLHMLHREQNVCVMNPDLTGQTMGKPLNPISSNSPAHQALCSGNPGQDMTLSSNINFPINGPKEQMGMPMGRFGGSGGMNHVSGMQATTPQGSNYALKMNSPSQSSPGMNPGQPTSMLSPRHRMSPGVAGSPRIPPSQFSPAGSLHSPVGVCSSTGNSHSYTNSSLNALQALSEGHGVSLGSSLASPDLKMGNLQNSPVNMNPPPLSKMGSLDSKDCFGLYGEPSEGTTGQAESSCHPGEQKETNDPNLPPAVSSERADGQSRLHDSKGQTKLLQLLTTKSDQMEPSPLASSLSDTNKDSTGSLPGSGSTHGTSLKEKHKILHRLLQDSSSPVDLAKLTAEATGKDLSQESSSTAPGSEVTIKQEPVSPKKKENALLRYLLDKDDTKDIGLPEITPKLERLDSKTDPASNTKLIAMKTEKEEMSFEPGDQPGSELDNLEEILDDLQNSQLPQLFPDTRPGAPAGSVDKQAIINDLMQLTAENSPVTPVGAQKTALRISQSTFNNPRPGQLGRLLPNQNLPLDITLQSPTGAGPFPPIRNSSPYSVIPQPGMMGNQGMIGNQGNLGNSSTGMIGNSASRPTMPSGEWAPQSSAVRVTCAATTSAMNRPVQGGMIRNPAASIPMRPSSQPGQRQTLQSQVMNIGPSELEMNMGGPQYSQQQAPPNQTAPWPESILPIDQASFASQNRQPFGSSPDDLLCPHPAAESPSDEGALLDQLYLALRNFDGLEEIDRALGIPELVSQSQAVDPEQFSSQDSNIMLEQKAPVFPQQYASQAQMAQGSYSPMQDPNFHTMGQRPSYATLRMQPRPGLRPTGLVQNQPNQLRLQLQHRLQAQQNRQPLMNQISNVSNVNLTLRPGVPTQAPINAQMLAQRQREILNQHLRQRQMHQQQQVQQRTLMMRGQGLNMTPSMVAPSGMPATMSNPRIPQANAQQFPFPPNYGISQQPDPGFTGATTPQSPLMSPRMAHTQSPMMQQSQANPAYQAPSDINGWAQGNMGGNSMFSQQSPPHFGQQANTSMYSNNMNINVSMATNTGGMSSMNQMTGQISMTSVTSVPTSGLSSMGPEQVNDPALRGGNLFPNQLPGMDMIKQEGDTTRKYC
NCOA1 inh = inhibits human SRC1 coactivator | Q15788 | HEK293 GAL4-SRC1 luciferase reporter, luminescence | inhibition, % at 3.6 µM | actives 0.12% (n = 360,000) | AID 588354;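 active means inhibition above the campaign mean plus 3 SD, with each screening campaign given its own cutoff, cut at about 60% in these data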;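 further: 0% = DMSO treated cells and 100% = gossypol at 36 µM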
NCOA3 inh = inhibitors of human steroid receptor coactivator 3 (SRC3); AID 588352; HEK293 GAL4-SRC3 luciferase reporter, luminescence; Q9Y6Q9; actives 0.17% (n = 360,000); inhibition, % at 3.6 µM;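 active means inhibition above a per-campaign cutoff, the mean of all compounds plus 3 SD, cut at about 60% in these data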;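 further: 0% = DMSO-treated cells and 100% = gossypol-treated cells at 36 µM; higher means less SRC3-driven luciferase light from the GAL4 reporter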
NR5A2 inv ag = suppresses constitutive activity of human LRH-1; O00482; HEK293T StAR-luciferase reporter, LRH-1 transfected, 24 h; inhibition, % at 3.6 µM; actives 0.13% (n = 360,000);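 active means inhibition above the mean inhibition of all tested compounds plus 3 SD, cut at about 73% in these data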;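 further: 0% = DMSO wells and 100% = reporter-only cells lacking LRH-1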
NR2F2 inh = NR2F2 (human) inhibition, primary screen; HEK293T NGFI-A luciferase reporter, luminescence; inhibition, % at 8.6 µM; actives 0.7% (n = 370,000);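 active means inhibition above a per-plate cutoff, mean inhibition of test wells between control levels plus 3 SD, cut at about 38% in these data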;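 further: cells cotransfected with COUP-TFII expression vector driving the NGFI-A reporter; 0% = median of COUP-TF2 test wells and 100% = reporter-only cells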
VP16 Luc counter = counter-screen for COUP-TFII antagonists: inhibitors of VP16. shares compounds with NR2F2 inh. HEK293 Gal4-VP16 luciferase reporter, luminescence. inhibition, % at 8.5 µM. actives 25% (n = 2,500); in the data active means inhibition above about 13%
COUP-TFII conf = confirmation of human COUP-TFII (NR2F2) inhibitors; shares compounds with NR2F2 inh; HEK293 NGFI-A luciferase reporter, luminescence; inhibition, % at 8.5 µM; actives 45% (n = 2,500); AID 687008;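 active means mean inhibition over three repeats above a set limit taken from the earlier primary screen, cut at about 38% in these data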;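 further: 100% = cells given the luciferase reporter alone without the COUP-TF2 vector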
* = called active by the depositor; x = no result shown.

SMILES	GalR3 antag	NCOA2 inhibitor	NCOA1 inh	NCOA3 inh	NR5A2 inv ag	NR2F2 inh	VP16 Luc counter	COUP-TFII conf
CCOc1ccc(C=Nn2c(-c3ccc(F)cc3)n[nH]c2=S)cc1	x	3	x	x	x	-4	x	x
Cc1ccc(CNC(=O)OC(C)(C)C)c(/C=C/S(=O)(=O)NCc2ccc(F)cc2)c1	x	3	x	x	x	6	x	x
NS(=O)(=O)c1cccc(NS(=O)(=O)c2cccc(C(F)(F)F)c2)c1	5	2	-3	10	10	43*	3	3
CC(=O)[C@@]1(O)Cc2c(O)c3c(c(O)c2[C@H](O[C@H]2C[C@H](N)[C@H](O)[C@H](C)O2)C1)C(=O)c1ccccc1C3=O	-6	-51	-138	-67	34	58*	10	38*
CCOc1ccc(NC(=O)CCCc2cc(-c3ccc(OCC)cc3)on2)cc1	-3	-14	-44	-15	-13	5	x	x
O=C(NCCN1CCC(n2c(=O)[nH]c3ccccc32)CC1)c1ccc(C(F)(F)F)cc1C(F)(F)F	-9	11	x	x	35	44*	4	19
O=c1c2ccccc2nc(/C=C/c2cccnc2)n1CCc1ccccc1	1	6	23	23	23	44*	-6	4
Cc1occc1-c1nnc(SCC(=O)Nc2ccccn2)n1-c1ccccc1	x	6	x	x	x	13	x	x
Cc1cc(N2CCCC2=O)cc(C)c1S(=O)(=O)NCCOc1ccc(C(C)(C)C)cc1	-11	19	-137	26	-4	44*	-1	19
COc1ccc(/C=C2\CCCCC2=O)cc1	-5	-40	-12	-9	-54	-13	x	x
S=C(Nc1ccc(Cl)cc1)OC1CCC12CCC(c1ccccc1)CC2 (configuration not stated)	x	-4	x	x	x	-1	x	x
C(=Cc1cccnc1)c1ccncc1	-5	11	21	12	6	6	x	x
COc1ccc(CCNC(=O)Nc2ccc3c(c2)[C@]2(CC(=O)N(CC(C)C)C2c2ccccc2)C(=O)N3C)cc1OC (some centres not stated)	x	16	x	x	x	-11	x	x
Cc1ccccc1C(=O)N/N=C/c1ccc([N+](=O)[O-])s1	-3	51	21	46	63	57*	55*	44*
Cc1nc2ncnn2c(N2CCN(c3cccc(C(F)(F)F)c3)CC2)c1C	-8	-2	-2	28	10	44*	3	20
COc1cc(CNc2ncnc3c2ncn3[C@H]2CN(Cc3ccc(C(=O)O)cc3)C[C@@H](CO)O2)cc(OC)c1OC	-9	-13	-3	-8	11	12	x	x
O=c1c2ccccc2sc2ccc(C#CC3(O)CCCCC3)cc12	-6	85*	93*	93*	91*	96*	90*	105*
CC(C)(C)c1ccc(/C=N/Nc2ccc(C(=O)O)cc2)cc1	-4	26	48	64*	57	70*	-22	69*
C=CCn1c(SCC(=O)OC(C)C)nnc1-c1ccc(C)cc1	x	6	x	x	x	-24	x	x
O=C(NCCCN1CCN(c2ccc(F)cc2)CC1)Nc1ccccc1	x	14	x	x	x	-6	x	x
CC(=O)c1c(C(C)=O)c(C)n(Cc2ccc(Cl)cc2)c1C	-3	11	9	17	22	43*	6	18
COC(=O)c1ccc(C(=O)N2CCCC(Nc3ccc(C(C)C)cc3)C2)cc1 (configuration not stated)	-8	2	-2	-18	-24	0	x	x
O=C(c1ccc(Cl)cc1)C1CCN(c2ncnc3sccc23)CC1	x	x	x	x	x	69*	0	56*
COc1ccc(CNC(=O)c2cccc3c(-c4cccc(C(N)=O)c4)coc23)cc1OC	9	34	56	59	51	86*	-1	73*
O=S(=O)(Nc1ccc(-c2csc(-c3ccccc3)n2)cc1)c1ccc(F)cc1	-4	4	5	8	7	0	x	x
SMILES	GalR3 antag	NCOA2 inhibitor	NCOA1 inh	NCOA3 inh	NR5A2 inv ag	NR2F2 inh	VP16 Luc counter	COUP-TFII conf
CC(=O)c1c(C)oc2ccc(N(C(C)=O)S(=O)(=O)c3cccc4cccnc34)cc12	-5	13	25	34	23	38*	1	29
COc1ccc(OCC(=O)Nc2ccc(N3CCN(C(=O)c4ccco4)CC3)cc2)cc1	-5	0	0	6	-2	5	x	x
CCOC(=O)c1cc(-c2ccc(C)cc2)n(CCC(=O)N2CCN(c3ccccn3)CC2)c1C	-2	8	-8	12	11	39*	-6	8
COc1ccc(CNC(=S)OC2CCC23CCC(c2ccccc2)CC3)cc1 (configuration not stated)	x	-6	x	x	x	11	x	x
Clc1cccc(C[n+]2cc(-c3ccccc3)n3c2CCC3)c1	3	-8	15	-5	-5	-2	x	x
COc1ccc(CN(C)C(=O)CCc2ccc(S(=O)(=O)N3CCCCCC3)cc2)c(OC)c1	-3	-9	-3	13	21	5	x	x
CCn1c(C)c(C(C)=O)c(N2CCN(C(c3ccccc3)c3ccccc3)CC2)nc1=S	4	-11	0	24	8	-3	x	x
Cc1c(CC(=O)NCCCC(=O)O)c(=O)oc2cc3c(cc12)CCC(C)(C)O3	-6	75*	25	41	40	51*	61*	37
Cc1nc2cc(-c3ccccc3)sc2c(=O)n1N	-3	49	-16	1	-62	25	x	x
O=C(CN1CCc2onc(-c3ccc(-n4cc(C5=CCCCC5)nn4)cc3)c2C1=O)N1CCOCC1	x	10	x	x	x	1	x	x
COc1ccc(Br)cc1C(C[N+](=O)[O-])c1c(N)n(C)c(=O)n(C)c1=O (configuration not stated)	3	-28	-26	-3	27	41*	7	23
O=C(NCCCn1ccnc1)C(=O)NCC(c1ccco1)N1CCN(c2ccccc2)CC1 (configuration not stated)	-4	10	-5	13	-5	4	x	x
O=C(NCC(c1ccco1)N1CCCC1)c1ccc(Cl)c(S(=O)(=O)N2CCc3ccccc32)c1 (configuration not stated)	87*	25	21	30	16	66*	7	50*
CN(C)c1ccc(C=c2c3cc([N+](=O)[O-])ccc3n3c2cc(-c2ccccc2)[n+]3C)cc1	-2	-4	12	53	61	68*	53*	59*
O=C(Nc1nc2ncccn2c1-c1ccc(F)c(F)c1)C1CC1	x	3	x	x	x	-19	x	x
COc1ccc(OCC(=O)Nc2ccc3oc(-c4ccncc4)nc3c2)cc1	-1	-25	-3	2	-6	-46	x	x
CN(C)c1ccc(C(=O)/C=C/c2ccccc2)cc1	-7	-60	-94	-60	-157	-50	x	x
CC(=O)c1cn(CC(=O)Nc2ccc(C)cc2C)c2ccccc12	2	25	22	33	52	50*	14*	54*

High-throughput results from PubChem.
